Six1-Eya2 inh = qHTS Assay for Inhibitors of the Six1/Eya2 Interaction. Homeobox protein SIX1 (Homo sapiens) + Protein phosphatase EYA2 (Homo sapiens), …. AID 651725, 2012. 360,000 tested, 0.56% active. AlphaScreen GST-Six1/His-Eya2 binding, biochemical; hits give low values. activity change, % (concentration not given with the values); in the data active = activity change below about -65%; inconclusive = mostly about -30% to -63%
Target sequence (O00167 whole entry, looked up): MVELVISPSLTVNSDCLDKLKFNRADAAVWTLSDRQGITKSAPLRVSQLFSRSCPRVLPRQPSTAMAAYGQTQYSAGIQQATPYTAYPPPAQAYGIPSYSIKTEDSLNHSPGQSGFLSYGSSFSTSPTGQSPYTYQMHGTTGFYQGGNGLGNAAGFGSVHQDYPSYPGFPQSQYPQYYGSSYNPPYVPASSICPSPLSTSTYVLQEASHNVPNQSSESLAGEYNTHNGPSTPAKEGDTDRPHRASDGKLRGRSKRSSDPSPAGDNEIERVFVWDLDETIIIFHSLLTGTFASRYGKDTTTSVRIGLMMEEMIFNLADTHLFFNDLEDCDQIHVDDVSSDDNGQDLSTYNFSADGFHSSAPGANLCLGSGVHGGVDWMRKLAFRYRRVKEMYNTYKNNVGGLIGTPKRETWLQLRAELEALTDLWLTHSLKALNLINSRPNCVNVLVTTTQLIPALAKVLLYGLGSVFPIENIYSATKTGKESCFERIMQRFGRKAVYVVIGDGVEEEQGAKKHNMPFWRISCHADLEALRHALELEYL
Target sequence (Q15475 whole entry, looked up): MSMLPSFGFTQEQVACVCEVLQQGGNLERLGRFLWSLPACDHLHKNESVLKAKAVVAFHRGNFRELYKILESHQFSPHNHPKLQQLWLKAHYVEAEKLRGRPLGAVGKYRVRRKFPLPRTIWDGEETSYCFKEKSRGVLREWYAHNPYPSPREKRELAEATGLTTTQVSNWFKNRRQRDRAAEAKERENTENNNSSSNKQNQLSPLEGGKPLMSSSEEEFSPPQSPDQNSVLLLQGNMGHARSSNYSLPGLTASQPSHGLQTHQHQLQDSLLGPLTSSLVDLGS
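Compounds are tested against tagged Six1 and Eya2 proteins bridged by glutathione donor and nickel acceptor beads; after a one-hour incubation at 37 °C without light, AlphaScreen emission is recorded.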
IL-1B inflam inh = qHTS for Inhibitors of Inflammasome Signaling: IL-1-beta AlphaLISA Primary Screen; THP-1 LPS/ATP IL-1B secretion, AlphaLISA, 16 h; hits give low values; 360,000 tested, 4.7% active; activity change, % at 57.5 µM; in the data active = activity change below about -50%; inconclusive = mostly about -30% to -49%
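Secreted IL-1B measured by AlphaLISA bead assay after 16 h compound exposure of THP-1 cells; compounds (final up to 57.5 uM) added 1 h before LPS (250 ng/mL) and ATP (1.25 mM) stimulation; lower signal means less secretion.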
TDP1 cell CPT = qHTS for Inhibitors of human tyrosyl-DNA phosphodiesterase 1 (TDP1): qHTS in cells in presence of CPT. Potency, µM (doses to about 46.2 µM), inactives show at the highest dose activity change, negative = growth inhibition, most hits filed as inhibitors. 420,000 tested, 12% active. AID 686979, 2013. chicken DT40 Tdp1-/-;hTDP1 cells + 20 nM CPT, ATP luminescence, 48 h; also: potency is read from the fitted curve at half-maximal effect; nearly all actives have a fitted effect of over 55% in size
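Cell growth measured by CellTiter-Glo luminescence after a minimum 48 h, 37 C compound exposure with 20 nM CPT in Tdp1-knockout DT40 cells stably expressing hTDP1, seeded 400/well; qHTS titration format.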
TDP1 cell noCPT = qHTS for Inhibitors of human tyrosyl-DNA phosphodiesterase 1 (TDP1): qHTS in cells in absence of CPT; 420,000 tested, 15% active; DT40 Tdp1-/- hTDP1 cells, no CPT, ATP luminescence, 48 h; Potency, µM (series often up to 46.2 µM), without a hit: top-dose activity change, negative = growth inhibition, usual class: inhibitors; also: potency is read from the fitted curve at half-maximal effect; nearly all actives have a fitted effect of over 55% in size
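Luminescent ATP content (CellTiter-Glo) served as the growth readout. Knockout chicken DT40 cells expressing human TDP1 were exposed to compounds without camptothecin for a minimum 48 hr at 37 °C.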
TDP1 inh = qHTS Assay for Inhibitors of Tyrosyl-DNA Phosphodiesterase (TDP1) | Tyrosyl-DNA phosphodiesterase 1 (Homo sapiens), Q9NUW8 | Potency, µM (series often up to 130 µM), for inactives: at the top dose activity change, negative = inhibition, most hits filed as inhibitors | 350,000 tested, 0.28% active | recombinant TDP1, AlphaScreen DNA substrate cleavage; also: potency is read from the fitted curve at half-maximal effect; nearly all actives have a fitted effect of over 40% in size
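Tdp1 1 nM final; 15 min RT w/ cpd; substrate 15 nM, 5 min; beads 10 ug/ml, 10 min; AlphaScreen read. Neg ctrl: no enzyme.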
CtBP-E1A blk = qHTS Assay for Inhibitors of the CtBP/E1A Interaction; AlphaScreen GST-E1A/His-CtBP binding, 1536-well; hits give low values; activity change, % (test concentration not listed); 340,000 tested, 0.49% active; in the data active = activity change below about -65%; inconclusive = mostly about -30% to -63%
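GST-E1A and His-tagged CtBP (125 nM each as 5X stock) were preincubated with pin-transferred compound for 2 h at 37 °C in the dark, then glutathione donor and nickel acceptor beads were added for 1 h before AlphaScreen reading.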
* = called active by the depositor; [ ] = remark or other dose. An excerpt weighted towards active compounds, which were near 18% of everything screened. Unless noted, calls follow the shape of the dose curve; as a rule, active = well fitted curve in the direction sought with a large enough effect; inconclusive = small, poorly fitted or top-dose-only effect, or another doubt; inactive = no such curve, though single readings can be large; an effect the other way counts as inactive or inconclusive. % is scaled to controls: 0 for no effect and ±100 for the full control effect.

Results for N=C1C(c2nc(-c3ccc(Cl)cc3)cs2)=C(O)CN1CCCN1CCOCC1 ?
Six1-Eya2 inh: -1; IL-1B inflam inh: inconclusive; TDP1 cell CPT: 26µM*; TDP1 cell noCPT: 26µM*; TDP1 inh: 2%; CtBP-E1A blk: 15

What do the screens show for `Cc1cccc(C(=O)NCC(=O)NC(C)c2ccc(-n3ccnc3)cc2)c1` (configuration not stated)?
Six1-Eya2 inh: 8; IL-1B inflam inh: -24; TDP1 cell CPT: 1%; TDP1 cell noCPT: -29%; TDP1 inh: -9%[0.505 µM]; CtBP-E1A blk: -1

How did Cc1nc(COc2ccccc2Cl)sc1-c1ccnc(N)n1 do in these assays?
Six1-Eya2 inh: 4; IL-1B inflam inh: -62*; TDP1 cell CPT: inconclusive; TDP1 cell noCPT: inconclusive; CtBP-E1A blk: 0

Results for CSc1ncc(CN2CCc3c([nH]c4ccccc34)C2c2cccc(C)n2)cn1 (configuration not stated) ?
Six1-Eya2 inh: -5; IL-1B inflam inh: 35; TDP1 cell CPT: inconclusive; TDP1 cell noCPT: 26µM*; CtBP-E1A blk: -20

What do the screens show for `Cc1cccc(CS(=O)(=O)CC2Nc3ccc(C(=O)NCc4ccccc4)cc3NC2=O)c1` (configuration not stated)?
TDP1 cell CPT: 12µM*; TDP1 cell noCPT: 6.5µM*; TDP1 inh: 5%

What do the screens show for `COc1cc(OC)c(C(=O)C=Cc2ccc(OC)c(OC)c2)c(OC)c1`?
Six1-Eya2 inh: -8; IL-1B inflam inh: -101*; TDP1 cell CPT: inconclusive; TDP1 cell noCPT: inconclusive; CtBP-E1A blk: -12

How did CC(C)c1ccc(CNC(=O)c2ccc(N3CCCC3)c(NC(=O)NCc3ccc(F)cc3)c2)cc1 do in these assays?
TDP1 cell CPT: inconclusive; TDP1 cell noCPT: inconclusive; TDP1 inh: 6%

What do the screens show for `COc1ccc(/C=C2\N=C(c3ccccc3Cl)NC2=O)cc1`?
Six1-Eya2 inh: -1; IL-1B inflam inh: inconclusive; TDP1 cell CPT: 5.8µM*; TDP1 cell noCPT: 0.82µM*

What do the screens show for `CCCCNC(=O)C[C@@H]1C[C@@]2(C(=O)OCC)CCCC=C2N(Cc2ccccc2)C1=O`?
Six1-Eya2 inh: 6; IL-1B inflam inh: inconclusive; TDP1 cell CPT: inconclusive; TDP1 cell noCPT: inconclusive; CtBP-E1A blk: -5

What do the screens show for `COc1ccc(Nc2sc(C(=O)c3ccccc3)c(N)c2C(=O)Nc2cc(C)ccc2C)c(OC)c1`?
TDP1 cell CPT: inconclusive; TDP1 cell noCPT: inconclusive; TDP1 inh: 7%

Results for COc1cccc(CNC(=O)c2ccc(Cl)c(S(=O)(=O)N3CCOCC3)c2)c1 ?
Six1-Eya2 inh: 2; IL-1B inflam inh: -8; TDP1 cell CPT: -12%; TDP1 cell noCPT: 4.1µM*; TDP1 inh: -7%[56.1 µM]

How did NC(=O)c1ccsc1NC(=O)c1ccc(S(=O)(=O)N2CCCC2)cc1 do in these assays?
Six1-Eya2 inh: -9; IL-1B inflam inh: -2; TDP1 cell CPT: inconclusive; TDP1 cell noCPT: inconclusive; TDP1 inh: 5%; CtBP-E1A blk: inconclusive

How did CN(C)CCCN(C(=O)c1ccc(C(=O)c2ccccc2)cc1)c1nc2c(F)cccc2s1 do in these assays?
Six1-Eya2 inh: -24; IL-1B inflam inh: inconclusive; TDP1 cell CPT: -28%; TDP1 cell noCPT: -12%; TDP1 inh: 6%; CtBP-E1A blk: -28

What do the screens show for `CCC(=O)Nc1sc2c(c1C(N)=O)CCN(Cc1ccccc1)C2`?
Six1-Eya2 inh: -1; IL-1B inflam inh: -24; TDP1 cell CPT: -3%; TDP1 cell noCPT: inconclusive; CtBP-E1A blk: 6

What do the screens show for `Cc1ccc(F)cc1NC(=O)Nc1cc(C(C)(C)C)nn1C`?
Six1-Eya2 inh: 3; IL-1B inflam inh: -13; TDP1 cell CPT: 12%; TDP1 cell noCPT: -14%; TDP1 inh: 3%; CtBP-E1A blk: 4

What do the screens show for `O=C(Nc1cccc(C(F)(F)F)c1)C1Cc2c(-c3cccc(F)c3)ccnc2O1` (configuration not stated)?
Six1-Eya2 inh: 8; IL-1B inflam inh: 0; TDP1 cell CPT: inconclusive; TDP1 cell noCPT: inconclusive; CtBP-E1A blk: 0

How did O=S1(=O)CCC(N=Nc2c(O)n(Cc3ccccc3)c3ccccc23)C1 (configuration not stated) do in these assays?
Six1-Eya2 inh: -11; IL-1B inflam inh: -9; TDP1 cell CPT: 21µM*; TDP1 cell noCPT: inconclusive; CtBP-E1A blk: -11

How did Cc1ccc(NC(=O)c2c(NC(=O)C(F)(F)F)sc3c2CCCCC3)cc1 do in these assays?
TDP1 cell CPT: 2.6µM*; TDP1 cell noCPT: 3.7µM*; TDP1 inh: 1%[12.3 µM]

What do the screens show for `COc1ccc(Cl)c(-c2cc(C(=O)NCc3ccc(C(F)(F)F)cc3)[nH]n2)c1`?
Six1-Eya2 inh: -1; IL-1B inflam inh: -28; TDP1 cell CPT: 16µM*; TDP1 cell noCPT: inconclusive; CtBP-E1A blk: 2

Results for CCOC(=O)C(C)On1c(-c2cccc(Cl)c2)nc2ccc([N+](=O)[O-])cc21 (configuration not stated) ?
Six1-Eya2 inh: -28; IL-1B inflam inh: -17; TDP1 cell CPT: inconclusive; TDP1 cell noCPT: 21µM*; TDP1 inh: 10%; CtBP-E1A blk: -10

How did O=C1C(SC(F)(F)C(F)F)=C(C(F)(F)F)OC2C3C=CC(C3)C12 (configuration not stated) do in these assays?
Six1-Eya2 inh: 1; IL-1B inflam inh: 14; TDP1 cell CPT: -12%; TDP1 cell noCPT: inconclusive; TDP1 inh: 6%; CtBP-E1A blk: 0

What do the screens show for `Cc1cc(C)c(NC(=S)N(CCN2CCCCC2)Cc2ccco2)c(C)c1`?
Six1-Eya2 inh: -13; IL-1B inflam inh: -3; TDP1 cell CPT: inconclusive; TDP1 cell noCPT: 16µM*; TDP1 inh: 0%; CtBP-E1A blk: 1

Assay outcomes: PubChem, National Center for Advancing Translational Sciences (NCATS)
